Parameters in all cases: scale not given: direction of the effect not stated beside the values
Assay [1] addresses Protein translocase subunit SecA (Escherichia coli (strain K12)) (UniProt P10408). The experiment in a line: Assay to Identify E. coli SecA ATPase Inhibitors. The assay is classed as functional. The settings on record: 30 µM.
The target in assay [2] is T1, Ubiquitin-activating enzyme e1, putative (Leishmania donovani (strain BPK282A1)) (UniProt E9BSI1).
T1 sequence (whole entry): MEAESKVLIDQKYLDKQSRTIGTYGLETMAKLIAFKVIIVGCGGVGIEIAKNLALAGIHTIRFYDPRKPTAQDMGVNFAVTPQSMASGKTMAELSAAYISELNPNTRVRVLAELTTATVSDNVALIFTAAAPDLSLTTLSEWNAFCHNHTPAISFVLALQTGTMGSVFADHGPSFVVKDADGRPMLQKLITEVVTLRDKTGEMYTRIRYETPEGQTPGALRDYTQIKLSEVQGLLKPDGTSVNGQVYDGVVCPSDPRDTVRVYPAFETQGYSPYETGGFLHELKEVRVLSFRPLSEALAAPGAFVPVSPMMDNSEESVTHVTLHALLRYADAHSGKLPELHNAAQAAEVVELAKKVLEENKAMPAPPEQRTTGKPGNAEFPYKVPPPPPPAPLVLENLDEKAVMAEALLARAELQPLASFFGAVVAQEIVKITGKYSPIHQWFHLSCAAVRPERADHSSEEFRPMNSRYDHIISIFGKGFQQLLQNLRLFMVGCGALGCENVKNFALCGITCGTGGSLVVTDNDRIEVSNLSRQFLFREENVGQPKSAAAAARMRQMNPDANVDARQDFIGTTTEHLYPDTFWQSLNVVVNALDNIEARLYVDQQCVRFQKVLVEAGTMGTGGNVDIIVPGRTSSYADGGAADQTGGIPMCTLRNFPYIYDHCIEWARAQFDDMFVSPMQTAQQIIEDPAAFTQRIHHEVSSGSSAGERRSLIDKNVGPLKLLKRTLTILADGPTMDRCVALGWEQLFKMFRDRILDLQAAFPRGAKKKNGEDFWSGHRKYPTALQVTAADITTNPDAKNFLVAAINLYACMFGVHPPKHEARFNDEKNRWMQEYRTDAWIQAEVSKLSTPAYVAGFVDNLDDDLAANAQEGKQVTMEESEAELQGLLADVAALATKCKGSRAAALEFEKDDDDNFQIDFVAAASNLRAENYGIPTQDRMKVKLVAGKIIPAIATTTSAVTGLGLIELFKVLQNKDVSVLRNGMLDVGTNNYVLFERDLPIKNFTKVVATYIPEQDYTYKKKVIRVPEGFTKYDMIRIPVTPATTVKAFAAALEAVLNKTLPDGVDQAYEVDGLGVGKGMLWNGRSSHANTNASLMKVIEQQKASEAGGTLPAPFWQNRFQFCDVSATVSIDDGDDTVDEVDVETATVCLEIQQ
The experiment in a line: Leishmania donovani Ubiquitin Activating Enzyme (LdE1). The assay is classed as functional. The settings on record: 30 µM.

The target of assay [3] is AMP-activated protein kinase, AMPK (Homo sapiens) (UniProt P54646+O43741+P54619+Q9UGJ0+Q9Y478+Q13131+Q9UGI9). The experiment in a line: AMP-dependent Kinase enzyme assay. An in vitro enzyme assay that detects ADP turnover that is directly proportional to AMPK activity. This uses naive AMPK that is activated during the assay with MK-8722. In kind it is functional. The following applies: 30 µM.

The target of assay [4] is Sialic acid-binding Ig-like lectin 9 (Homo sapiens) (UniProt Q9Y336). As to the kind of experiment: Hs-Siglec9 ALPHAscreen SOP 20170721. The following applies: 10 µM. For orientation: Bead proximity is the source of the signal in Alpha formats.
Sialic acid-binding Ig-like lectin 9 (Homo sapiens), sequence (Q9Y336 whole entry): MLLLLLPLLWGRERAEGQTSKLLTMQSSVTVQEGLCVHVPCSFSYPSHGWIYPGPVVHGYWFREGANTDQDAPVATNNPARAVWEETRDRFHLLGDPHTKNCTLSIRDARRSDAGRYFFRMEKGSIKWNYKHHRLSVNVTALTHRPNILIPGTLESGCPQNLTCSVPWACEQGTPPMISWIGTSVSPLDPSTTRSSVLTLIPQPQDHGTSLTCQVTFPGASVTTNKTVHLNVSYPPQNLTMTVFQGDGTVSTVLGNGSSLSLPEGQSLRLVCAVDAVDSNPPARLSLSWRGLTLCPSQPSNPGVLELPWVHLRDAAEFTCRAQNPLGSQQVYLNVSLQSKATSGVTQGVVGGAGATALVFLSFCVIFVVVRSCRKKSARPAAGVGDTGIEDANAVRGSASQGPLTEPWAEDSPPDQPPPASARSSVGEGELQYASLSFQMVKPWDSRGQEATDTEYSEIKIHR
The next assay relates to Trypanosoma cruzi. As to the kind of experiment: Trypanosoma cruzi phosphomannomutase and mannose-1-phosphate guanylyltransferase assay. The assay is classed as functional. The settings on record: 10 µM.
Assay [5] deals with T2, Arginase-2, mitochondrial (Homo sapiens) (UniProt P78540).
T2 sequence (whole entry): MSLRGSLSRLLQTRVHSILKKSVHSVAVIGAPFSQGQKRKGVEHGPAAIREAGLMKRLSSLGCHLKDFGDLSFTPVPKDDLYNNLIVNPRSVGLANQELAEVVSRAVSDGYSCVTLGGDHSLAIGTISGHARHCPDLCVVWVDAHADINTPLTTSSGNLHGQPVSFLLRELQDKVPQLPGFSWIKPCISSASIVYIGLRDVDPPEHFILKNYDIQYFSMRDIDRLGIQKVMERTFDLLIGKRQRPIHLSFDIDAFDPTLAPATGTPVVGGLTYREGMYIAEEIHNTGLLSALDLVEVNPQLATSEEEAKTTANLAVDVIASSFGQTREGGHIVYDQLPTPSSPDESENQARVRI
As to the kind of experiment: in vitro enzyme assay to detect the production of urea directly proportional to the activity of Arginase II. Further: in the data most compounds retested in dose-response had high values. The assay is classed as functional. The settings on record: 33.3 µM.

The target of assay [6] is T3, Proteasome subunit beta (Trypanosoma cruzi) (UniProt O96673).
T3 sequence (whole entry): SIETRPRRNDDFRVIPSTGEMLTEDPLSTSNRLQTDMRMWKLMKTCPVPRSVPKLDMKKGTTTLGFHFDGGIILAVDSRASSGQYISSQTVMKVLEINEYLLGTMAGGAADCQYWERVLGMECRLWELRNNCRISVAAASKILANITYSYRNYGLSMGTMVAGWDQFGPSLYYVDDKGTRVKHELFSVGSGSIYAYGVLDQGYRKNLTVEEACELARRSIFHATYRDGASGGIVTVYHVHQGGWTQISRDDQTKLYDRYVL
As to the kind of experiment: Trypanosoma cruzi proteasome chymotrypsin-like activity (TcProtChymo) assay. Further: in the data most compounds retested in dose-response had high values. The assay is classed as functional. The settings on record: 9.37 µM.

For another assay, the species on record is Homo sapiens. The experiment in a line: To identify inhibition of the IFN signalling (Jak-Stat) pathway via expression of an eGFP reporter gene under the control of an IFN-stimulated response element (ISRE) containing MxA promoter. The settings on record: 30 µM. The assay is classed as functional. For orientation: Reporter assays use an easily measured gene product as a stand-in for the process of interest.

The target of assay [7] is T4, Tyrosyl-tRNA synthetase, putative (Trypanosoma cruzi (strain CL Brener)) (UniProt Q4DSP6).
T4 sequence (whole entry): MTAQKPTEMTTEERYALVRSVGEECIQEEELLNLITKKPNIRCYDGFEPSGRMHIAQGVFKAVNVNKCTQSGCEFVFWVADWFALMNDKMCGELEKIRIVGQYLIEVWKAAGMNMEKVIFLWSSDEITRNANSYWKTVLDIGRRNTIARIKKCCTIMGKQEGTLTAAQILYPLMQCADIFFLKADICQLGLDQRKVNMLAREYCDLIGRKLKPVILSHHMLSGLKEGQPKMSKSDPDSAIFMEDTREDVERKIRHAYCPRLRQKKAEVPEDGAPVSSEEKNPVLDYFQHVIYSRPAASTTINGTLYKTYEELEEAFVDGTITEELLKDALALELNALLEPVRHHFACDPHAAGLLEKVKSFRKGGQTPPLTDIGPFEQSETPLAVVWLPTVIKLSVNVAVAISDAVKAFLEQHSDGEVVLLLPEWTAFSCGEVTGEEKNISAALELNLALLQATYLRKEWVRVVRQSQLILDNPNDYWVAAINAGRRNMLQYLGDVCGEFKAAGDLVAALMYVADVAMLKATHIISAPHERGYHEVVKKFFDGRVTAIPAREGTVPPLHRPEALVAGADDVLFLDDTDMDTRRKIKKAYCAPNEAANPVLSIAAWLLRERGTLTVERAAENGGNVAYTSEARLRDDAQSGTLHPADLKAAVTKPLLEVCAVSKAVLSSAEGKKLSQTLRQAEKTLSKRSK
As to the kind of experiment: Trypanosoma cruzi tyrosyl tRNA synthetase (TcYRS) _High Tyrosine SOP. Further: in the data most compounds retested in dose-response had high values. In kind it is functional. The following applies: 30 µM.

Assay [8] has as its target T4, Tyrosyl-tRNA synthetase, putative (Trypanosoma cruzi (strain CL Brener)). As to the kind of experiment: Trypanosoma cruzi tyrosyl tRNA synthetase (TcYRS) SOP. The following applies: 30 µM. In kind it is functional.
The target of assay [9] is Chromo domain-containing protein 1 (Saccharomyces cerevisiae (strain ATCC 204508 / S288c) (Baker's yeast)) (UniProt P32657). The experiment in a line: ScCHD-1 Enzyme Inhibition Assay. Further: in the data most compounds retested in dose-response had high values. The assay is classed as functional. The settings on record: 30 µM.
Chromo domain-containing protein 1 (Saccharomyces cerevisiae (strain ATCC 204508 / S288c) (Baker's yeast)), sequence (P32657 whole entry, the tested form may be a part): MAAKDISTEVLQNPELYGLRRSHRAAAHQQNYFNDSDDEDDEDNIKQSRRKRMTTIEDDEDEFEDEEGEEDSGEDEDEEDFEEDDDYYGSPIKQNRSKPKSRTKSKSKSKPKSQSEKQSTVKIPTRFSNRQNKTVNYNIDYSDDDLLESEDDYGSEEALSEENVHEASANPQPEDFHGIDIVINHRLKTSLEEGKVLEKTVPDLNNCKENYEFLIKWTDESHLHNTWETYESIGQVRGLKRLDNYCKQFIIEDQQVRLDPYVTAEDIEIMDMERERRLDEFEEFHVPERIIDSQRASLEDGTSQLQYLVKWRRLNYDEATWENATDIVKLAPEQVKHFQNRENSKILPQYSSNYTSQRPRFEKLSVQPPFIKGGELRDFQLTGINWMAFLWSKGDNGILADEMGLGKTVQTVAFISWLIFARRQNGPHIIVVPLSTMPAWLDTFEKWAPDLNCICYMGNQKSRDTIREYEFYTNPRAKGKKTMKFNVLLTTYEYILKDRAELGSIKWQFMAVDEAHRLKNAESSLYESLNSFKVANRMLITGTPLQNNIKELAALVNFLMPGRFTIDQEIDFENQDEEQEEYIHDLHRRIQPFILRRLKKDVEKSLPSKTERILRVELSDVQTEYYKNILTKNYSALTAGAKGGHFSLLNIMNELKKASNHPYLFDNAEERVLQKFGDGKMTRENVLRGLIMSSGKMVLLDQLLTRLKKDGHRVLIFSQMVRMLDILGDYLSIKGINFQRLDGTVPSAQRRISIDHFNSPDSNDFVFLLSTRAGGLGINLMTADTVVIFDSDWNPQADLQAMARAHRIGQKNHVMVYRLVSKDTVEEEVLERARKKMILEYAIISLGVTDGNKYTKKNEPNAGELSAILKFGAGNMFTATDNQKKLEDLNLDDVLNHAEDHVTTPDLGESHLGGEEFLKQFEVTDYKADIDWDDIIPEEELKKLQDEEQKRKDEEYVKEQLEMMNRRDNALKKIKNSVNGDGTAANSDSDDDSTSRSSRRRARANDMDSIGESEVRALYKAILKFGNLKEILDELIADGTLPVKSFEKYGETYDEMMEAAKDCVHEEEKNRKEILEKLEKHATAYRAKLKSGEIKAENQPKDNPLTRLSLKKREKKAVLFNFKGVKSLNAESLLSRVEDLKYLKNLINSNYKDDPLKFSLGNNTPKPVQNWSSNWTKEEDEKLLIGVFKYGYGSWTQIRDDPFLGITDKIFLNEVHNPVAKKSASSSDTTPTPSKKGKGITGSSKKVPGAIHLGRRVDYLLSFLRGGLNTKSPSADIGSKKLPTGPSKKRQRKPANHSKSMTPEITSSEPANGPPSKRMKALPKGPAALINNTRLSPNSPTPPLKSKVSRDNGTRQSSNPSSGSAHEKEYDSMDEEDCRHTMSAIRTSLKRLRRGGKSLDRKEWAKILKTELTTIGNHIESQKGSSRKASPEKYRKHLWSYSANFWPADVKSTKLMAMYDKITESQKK

For some of these results: Entries with a potency or affinity are not part of this list.

Protein translocase subunit SecA (Escherichia coli (strain K12)), sequence (P10408 whole entry): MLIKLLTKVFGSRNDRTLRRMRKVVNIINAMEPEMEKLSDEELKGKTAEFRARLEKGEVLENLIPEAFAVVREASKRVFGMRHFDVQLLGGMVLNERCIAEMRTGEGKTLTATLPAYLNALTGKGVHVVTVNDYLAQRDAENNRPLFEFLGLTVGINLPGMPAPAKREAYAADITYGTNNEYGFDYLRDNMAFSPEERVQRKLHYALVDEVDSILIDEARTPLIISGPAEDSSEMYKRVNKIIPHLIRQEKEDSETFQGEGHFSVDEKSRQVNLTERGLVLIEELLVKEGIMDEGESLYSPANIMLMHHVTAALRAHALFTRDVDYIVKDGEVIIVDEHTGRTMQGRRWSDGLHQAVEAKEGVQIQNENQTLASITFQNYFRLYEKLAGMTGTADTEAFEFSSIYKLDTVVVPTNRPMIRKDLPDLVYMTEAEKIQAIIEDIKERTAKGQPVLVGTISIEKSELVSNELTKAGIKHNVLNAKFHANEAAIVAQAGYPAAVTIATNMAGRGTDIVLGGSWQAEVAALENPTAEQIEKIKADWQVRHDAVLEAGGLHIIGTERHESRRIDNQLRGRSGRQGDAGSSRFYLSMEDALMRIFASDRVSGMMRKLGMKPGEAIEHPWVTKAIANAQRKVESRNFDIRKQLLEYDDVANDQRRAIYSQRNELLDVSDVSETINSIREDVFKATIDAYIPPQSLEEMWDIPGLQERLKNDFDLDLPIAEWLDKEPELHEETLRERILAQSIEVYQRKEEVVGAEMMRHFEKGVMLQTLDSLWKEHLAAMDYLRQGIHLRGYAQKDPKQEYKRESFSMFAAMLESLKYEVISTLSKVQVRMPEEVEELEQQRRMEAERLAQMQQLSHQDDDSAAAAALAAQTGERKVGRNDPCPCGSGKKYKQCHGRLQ

For the molecule `Cc1noc(C)c1CCC(=O)N1CCN(CCn2cncn2)CC1`, the Percent Effect is -2.87% in assay [1]; 4.17% in [2]; -6.26% in assay [3]; 2.38% in assay [4]; 0.68% in the assay on Trypanosoma cruzi; 1.77% in assay [5]. Also, the Percent Effect in assay [6] was 21.1%; in the assay listed under Homo sapiens, -11.6%; in [7], 8.42%; in assay [8], 10.3%; in assay [9] it was -3.13%.
In the case of `O=C(COc1cccc2c1CCC2=O)NCCSc1ccccc1`, the Percent Effect in assay [1] is -1.44%; in assay [2], 5.26%; in assay [3], 7.61%; in [4], -2.93%; with Trypanosoma cruzi it was -2.63%; in assay [5], 10.7%. Also, the Percent Effect in [6] is 8.92%; in the assay listed under Homo sapiens, 20.8%; in [7] it was -2.13%; in assay [8] it was 7.79%; in [9], -5.02%.
For the molecule `O=C(c1cccc2c1OCCO2)N1CCCC(n2ccnc2)C1` (stereo not drawn), the Percent Effect in [1] was -2.67%; in assay [2], 5.26%; in [3] it was 2.73%; in assay [4], -0.188%; with Trypanosoma cruzi, -9.77%; in assay [5] it was 3.45%. Besides, the Percent Effect in [6] worked out at 2.17%; in the assay filed under Homo sapiens it was 13.9%; in assay [7], 3.43%; in [8], 4.88%; in [9], 3.23%.
In the case of `O=C(NCCc1ccncc1)C1CCN(Cc2ccco2)CC1`, the Percent Effect is -7.38% in assay [1]; -2.67% in assay [2]; -2.38% in [3]; -3.22% in [4]; -6.52% with Trypanosoma cruzi; -2.6% in assay [5]. The Percent Effect in [6] was 12.7%; in the assay filed under Homo sapiens, 25.9%; in assay [7] it was -1.64%; in [8], 1.24%; in [9], -7.8%.
Consider `COc1cccc(OCc2cc(C(=O)NC[C@H]3CCCN3)n[nH]2)c1`, for which the Percent Effect was -3.48% in [1]; 15.3% in assay [2]; -5.03% in assay [3]; 30.2% in assay [4]; 3.4% with Trypanosoma cruzi; 15.4% in assay [5]. In addition, the Percent Effect in assay [6] was 7.19%; in the assay filed under Homo sapiens, -6.81%; in [7], 1.05%; in assay [8], 12.8%; in [9], -5.02%.
With `CC(O)CN1CCN(C(=O)c2cccc(CC#N)c2)CC1` (stereo not drawn), the Percent Effect is -0.303% in assay [1]; 23.4% in [2]; -4.34% in assay [3]; -2.88% in assay [4]; 0.749% with Trypanosoma cruzi; 3.92% in [5]. In addition, the Percent Effect is 12.7% in assay [6]; 27% in the assay listed under Homo sapiens; 6.8% in assay [7]; 2.44% in assay [8]; -4.3% in assay [9].
As to `Cc1cc(CC(=O)N(CC2CN(C)CCO2)c2nccs2)no1` (stereo not drawn), the Percent Effect in [1] is 1.69%; in [2], 0%; in assay [3] it was -0.764%; in assay [4] it was 6.8%; in the assay on Trypanosoma cruzi, 6.41%; in [5], 2.03%. Besides, the Percent Effect in assay [6] was 1.08%; in the assay filed under Homo sapiens, -15.8%; in assay [7] it was 0%; in assay [8] it was 6.1%; in assay [9], -3.54%.
Regarding `OC1(CN2CCCC2)CCCN(Cc2ccc(F)cc2Cl)C1` (stereo not drawn), the Percent Effect in assay [1] is -2.56%; in assay [2] it was 0%; in assay [3], -4.18%; in assay [4] it was -3.78%; with Trypanosoma cruzi it was -7.5%; in assay [5], 3.12%. For the same molecule, the Percent Effect is 12% in assay [6]; 5.3% in the assay listed under Homo sapiens; 3.83% in assay [7]; 11.1% in [8]; -3.94% in [9].
